SMN2 splice up: increases expression of the SMN2 splice variant. Potency, µM (top dose mostly 46.1 µM), for inactives: top-dose activity change, positive = activation, actives largely listed as activators. 210,000 tested, 2.8% active. HEK293 SMN2-luciferase splicing reporter, luminescence, 30-36 h. AID 1458; further: % of control where 0% means no effect; nearly all actives have a fitted effect of over 55% in size
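HEK293 cells carry an SMN2 minigene-luciferase reporter in which exon 7 inclusion puts luciferase in frame. Cells were seeded at 2000 cells/well, attached for 10-12 hours, then exposed to compounds for 30-36 hours at 37C before ONE-Glo luminescence.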
NPC1 prom act: activators of NPC1 promoter; Huh7 NPC1 promoter luciferase reporter, 24 h; Potency, µM (doses to about 9.22 µM), for the others: at the top dose activation, actives largely listed as activators; 320,000 tested, 2.4% active; AID 485313; further: % of control where 0% means no effect; nearly all actives have a fitted effect of over 60% in size
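Readout is luciferase luminescence, reflecting NPC1 promoter activation in stably transfected Huh7 cells after 24 h compound exposure at 37 °C in reduced-serum medium with 10% FBS.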
FLuc counter: counter-screen for miR-21 project: firefly luciferase inhibitors or activators | P08659 | purified FLuc, Km substrates, luminescence inhibition | Potency, µM (doses to about 57.5 µM), inactives show at the top dose activity change, negative = inhibition, actives largely listed as inhibitors | 360,000 tested, 6.9% active;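 further: plate controls were vehicle for no effect and reference inhibitor for full effect; nearly all actives have a fitted effect of over 55% in size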
Target sequence (P08659 whole entry, looked up): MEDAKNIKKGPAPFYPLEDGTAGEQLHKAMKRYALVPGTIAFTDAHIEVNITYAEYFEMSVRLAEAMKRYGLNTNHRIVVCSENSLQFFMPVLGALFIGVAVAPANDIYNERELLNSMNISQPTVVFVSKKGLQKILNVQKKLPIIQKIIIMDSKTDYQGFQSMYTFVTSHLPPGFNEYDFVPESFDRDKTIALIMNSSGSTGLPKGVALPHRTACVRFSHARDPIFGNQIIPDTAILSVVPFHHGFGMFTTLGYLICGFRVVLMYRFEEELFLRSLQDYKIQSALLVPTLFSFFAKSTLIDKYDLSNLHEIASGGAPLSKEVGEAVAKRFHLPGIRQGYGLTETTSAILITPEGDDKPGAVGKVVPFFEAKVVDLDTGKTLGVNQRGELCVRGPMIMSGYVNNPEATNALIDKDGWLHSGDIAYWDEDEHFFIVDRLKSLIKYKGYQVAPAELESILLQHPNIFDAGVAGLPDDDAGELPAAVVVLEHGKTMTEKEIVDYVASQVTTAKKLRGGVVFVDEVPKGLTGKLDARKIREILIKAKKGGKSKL
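Purified P. pyralis luciferase, 10 nM final, with Km-level 10 uM D-luciferin and 10 uM ATP in 50 mM Tris acetate pH 7.5, 10 mM Mg acetate, 0.01% Tween-20, 0.05% BSA; 6-point qHTS titration about 60 µM downward; luminescence read.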
p53 reactivation: re-activators of mutant p53 | Potency, µM (highest dose often 92.2 µM), without a hit: at the highest dose activity change, positive = activation, hits mostly activators | H1299 p53-A138V BP100-luciferase reporter, luminescence, 24 h | 320,000 tested, 0.063% active; further: % of control where 0% means no effect; nearly all actives have a fitted effect of over 45% in size
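H1299 (p53-null), stable ts p53-A138V + BP100-Luc; 1000 cells/well, Opti-MEM/10% FBS; cpd 4 pt, 1:5; 24 h, 37 deg C, 5% CO2; detection reagent 10 min RT; luminescence.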
Rab9 prom act: Rab9 promoter activation; Huh7 Rab9 promoter-luciferase reporter, luminescence, 24 h; Potency, µM (highest dose often 9.22 µM), for inactives: top-dose activation, negative = inhibition, most hits filed as activators; 320,000 tested, 2.8% active; further: % of control where 0% means no effect; nearly all actives have a fitted effect of over 60% in size
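Huh7 reporter line, Rab9 promoter upstream of luciferase. Compound exposure 24 h at 37 °C in reduced-serum medium with 10% FBS. Read-out: luminescence.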
ELG1 genotox: genotoxicity induction in ELG1-luciferase HEK293T cells. 330,000 tested, 1.3% active. HEK293T ELG1-luciferase reporter, luminescence, 16 h. AID 504466. Potency, µM (series often up to 46 µM), for the others: at the top dose activity change, positive = activation, hits mostly activators; further: % of control where 0% means no effect; nearly all actives have a fitted effect of over 60% in size
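Step 1: seed 2,000 HEK293T ELG1-luciferase cells per well. Step 2: add compound or DMSO, incubate 16 hr at 37 °C. Step 3: ONE-Glo, 30 min at room temperature, read luminescence.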
* = called active by the depositor. The list is not random: actives were taken first. Their share in the collection is about 7.3%. The call rests on the fitted dose curve; in most records, active means well fitted curve in the direction sought with a large enough effect; inconclusive means small, poorly fitted or top-dose-only effect, or another doubt; inactive means no such curve, though single readings can be large; an effect the other way counts as inactive or inconclusive. Potency means the concentration at half of the fitted maximal effect.

Fc1cccc(Cl)c1CSc1nnc(COc2cccc3cccnc23)o1 was read as SMN2 splice up -25%, NPC1 prom act -2%, FLuc counter -16%, p53 reactivation 0%, Rab9 prom act 1% and ELG1 genotox -1%.
For CCC(C)NC(=O)c1cccc(NC(=O)c2nsc3ccccc23)c1 (centres undefined) the results were FLuc counter 6µM*.
`COc1cc(-c2nnc(-c3cccs3)o2)cc(OC)c1OC` gave SMN2 splice up inconclusive, NPC1 prom act 5%, FLuc counter -1%, p53 reactivation 3%, Rab9 prom act 6% and ELG1 genotox 6%.
`Cc1ccc2nc(-c3ccc(NC(=O)CCS(=O)(=O)c4ccccc4)cc3)sc2c1` gave NPC1 prom act 0.56µM*, FLuc counter 11µM*, p53 reactivation inconclusive, Rab9 prom act 0.32µM* and ELG1 genotox inconclusive.
For Cc1cc(F)ccc1NC(=O)c1csc2c1CCC(C)C2 (centres undefined) the results were SMN2 splice up 6.3µM* and FLuc counter inconclusive.
CCOc1ccc2nc(NC(=O)CSc3ccccc3)sc2c1 was read as SMN2 splice up inconclusive, NPC1 prom act 22%, FLuc counter 21µM*, p53 reactivation 14%, Rab9 prom act 12% and ELG1 genotox 13%.
COC(=O)c1ccc(/C=N/OCC(=O)NC2CCCC(C)C2C)cc1 (centres undefined) was read as SMN2 splice up -74%, NPC1 prom act -6%, FLuc counter -7%, p53 reactivation -4%, Rab9 prom act -1% and ELG1 genotox -11%.
`C=CCNc1oc(-c2ccc(OCC)cc2)nc1C#N` gave SMN2 splice up -44%, NPC1 prom act 15%, FLuc counter inconclusive, p53 reactivation -2%, Rab9 prom act 15% and ELG1 genotox -2%.
`O=c1c2c3c(sc2nc2n1CCCC2)CCC3` gave SMN2 splice up 13%, NPC1 prom act 2%, FLuc counter 0%, p53 reactivation -3%, Rab9 prom act 7% and ELG1 genotox 3%.
COc1ccc(C2=NN(C(=O)CSc3ncccn3)C(c3cccc(OC)c3OC)C2)cc1 (centres undefined) was read as SMN2 splice up -4%, NPC1 prom act 1%, FLuc counter -2%, p53 reactivation 0%, Rab9 prom act 1% and ELG1 genotox -2%.
For COc1ccc(-c2[nH]ncc2/C=N\NC(=O)c2cccs2)cc1OC the results were NPC1 prom act 1%, FLuc counter 19µM*, p53 reactivation 5%, Rab9 prom act -3% and ELG1 genotox 1%.
`Cc1ccccc1-c1cc2nc(-c3ccc([N+](=O)[O-])cc3)cc(=O)n2[nH]1` gave NPC1 prom act -3%, FLuc counter inconclusive, p53 reactivation 0%, Rab9 prom act -2% and ELG1 genotox 1%.
Screening COc1ccc(NC(=O)c2cc(C)on2)cc1OC returned NPC1 prom act -4%, FLuc counter 1%, p53 reactivation 2%, Rab9 prom act 15% and ELG1 genotox 17%.
For CCOC(=O)CCS(=O)(=O)c1nc(-c2ccccc2)cc(C(F)(F)F)n1 the results were SMN2 splice up inconclusive, NPC1 prom act -14%, FLuc counter -2%, p53 reactivation -18%, Rab9 prom act -23% and ELG1 genotox -13%.
`COc1ccc(NC(=O)Cn2cc(C(=O)c3ccc(C)c(C)c3)c(=O)c3cc(OC)ccc32)cc1` gave SMN2 splice up -4% and FLuc counter -8%.
For CCN(CC)S(=O)(=O)c1ccc(-c2cn3cc(Cl)ccc3n2)cc1 the results were NPC1 prom act 18%, FLuc counter inconclusive, Rab9 prom act 20% and ELG1 genotox 6%.
Screening CC(C)c1ccc(NC(=O)c2cc(S(=O)(=O)N3CCCCC3)cn2C)cc1 returned FLuc counter -1%.
CCOC(=O)c1c(C)[nH]c(C2=NNC(=Nc3ccccc3)SC2)c1C was read as NPC1 prom act inconclusive, FLuc counter 12µM*, p53 reactivation inconclusive, Rab9 prom act 2.5µM* and ELG1 genotox -6%.
O=C(CS(=O)(=O)c1ccccc1)Nc1ccccn1 was read as SMN2 splice up 5%, NPC1 prom act -3%, FLuc counter 1%, p53 reactivation 5%, Rab9 prom act -5% and ELG1 genotox 2%.
CCN(CC)c1ccc(/C=N/Nc2nn[nH]n2)cc1 was read as NPC1 prom act 2%, FLuc counter 17µM*, p53 reactivation -7%, Rab9 prom act 2% and ELG1 genotox 6%.
Screening Cc1nn(-c2ccccc2)c(C)c1/C=N/NC(=O)c1cc(-c2ccc(Cl)s2)[nH]n1 returned SMN2 splice up -15%, NPC1 prom act -25%, FLuc counter 11µM*, p53 reactivation -4%, Rab9 prom act -19% and ELG1 genotox -8%.
Screening CC(C)(C)N1C(=O)Cc2c1nc(N)c1c(N)nc(N3CCCCC3CO)c(C#N)c21 (centres undefined) returned SMN2 splice up 2%, NPC1 prom act 24%, FLuc counter 8.5µM*, p53 reactivation -13%, Rab9 prom act 23% and ELG1 genotox 2%.
`CN(c1ccc(C(=O)Nc2ccc3c(c2)OCO3)cc1)S(C)(=O)=O` gave NPC1 prom act 2.8µM*, FLuc counter 12µM*, p53 reactivation 18%, Rab9 prom act 4µM* and ELG1 genotox 15%.
For COc1ccc(NC(=O)c2cc(NC(=O)C3CCCCC3C(=O)O)ccc2N2CCOCC2)cc1 (centres undefined) the results were NPC1 prom act -6%, FLuc counter 1%, p53 reactivation -17%, Rab9 prom act -4% and ELG1 genotox 2%.
Screening O=C(/C=C/c1c(F)cccc1Cl)Nc1cccnc1 returned NPC1 prom act 1.6µM*, FLuc counter 3.8µM*, p53 reactivation 18%, Rab9 prom act 4µM* and ELG1 genotox 2.3µM*.
O=C(Nc1ccc2c(c1)OCO2)c1cccc2c1C(=O)N(Cc1cccnc1)C2 was read as SMN2 splice up -4%, NPC1 prom act -3%, FLuc counter 15µM*, p53 reactivation -4%, Rab9 prom act 2% and ELG1 genotox inconclusive.
O=C(CS(=O)(=O)c1ccccc1)Nc1nc(-c2ccc(F)cc2)cs1 was read as SMN2 splice up -27%, NPC1 prom act -6%, FLuc counter inconclusive, p53 reactivation -5%, Rab9 prom act -2% and ELG1 genotox -2%.
Nc1ccc2oc(CCc3ccccc3)nc2c1 was read as SMN2 splice up 18µM*, NPC1 prom act 2.5µM*, FLuc counter 9.5µM*, p53 reactivation 11%, Rab9 prom act 0.71µM* and ELG1 genotox inconclusive.
`c1csc(-c2ncc3ccccn23)c1` gave SMN2 splice up 23%, NPC1 prom act 21%, FLuc counter inconclusive, p53 reactivation 3%, Rab9 prom act 22% and ELG1 genotox inconclusive.
Screening O=C(Nc1ccccn1)c1ccc(Br)s1 returned NPC1 prom act 1.8µM*, FLuc counter 11µM*, Rab9 prom act 4µM* and ELG1 genotox inconclusive.
Screening O=C(Nc1nc2ccccc2[nH]1)c1ccc([N+](=O)[O-])cc1 returned SMN2 splice up 2.5µM*, NPC1 prom act 1µM*, FLuc counter inconclusive, p53 reactivation inconclusive, Rab9 prom act 0.56µM* and ELG1 genotox inconclusive.

Screening data deposited in PubChem by National Center for Advancing Translational Sciences (NCATS).
